Source: PubChem BioAssay
An excerpt weighted towards active compounds, which were near 4.2% of everything screened.
esBAF inh: SWI/SNF esBAF complex inhibition; 2% of 350,000 active; reporter increase, % at 12.5 µM; mouse ES cells, Bmi1-luciferase knock-in reporter, 24 h; 100% = twice the neutral-well signal; AID 602393; in the data active = activation above about 40%; inconclusive = no clear call, values can overlap the other calls;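 also: a rise in the Bmi1 reporter signal indicates esBAF inhibition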
Wnt act: activates Wnt/beta-catenin signaling in a reporter cell assay; activator, plate reader; activation, % at 9.35 µM; 1.2% of 300,000 active; AID 743398; in the data active = activation above about 30%, passing the limit was not always enough; inconclusive = no clear call, values can overlap the other calls
hgDAF-12 ag: activates the H. glycines DAF-12 receptor ligand-binding domain; activation, % at 6.8 µM; 1.8% of 370,000 active; HEK293 GAL4-hgDAF12 UAS-luciferase reporter, agonist luminescence; normalized to butyrate control; AID 687014;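 active = activation above a cutoff set at the mean of all screened compounds plus 3 SD, cut at about 10% in these data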
hcDAF12 agonist: activates DAF-12 receptor from parasite H. contortus | HEK293 hcDAF-12 lit1-tk-luc reporter, luminescence; 0% DMSO, 100% Δ7-dafachronic acid | activation, % at 6.8 µM | 1.4% of 370,000 active;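 active = activation above the mean of all tested compounds plus 3 SD, cut at about 5.5% in these data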
ssDAF-12 act: activators of S. stercoralis DAF-12 nuclear receptor | activation, % at 6.8 µM | 1% of 370,000 active | HEK293 ssDAF-12/GRIP1 lit1-tk-luc reporter, luminescence; % of 3 µM dafachronic acid response;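 active = activation above the mean over all tested compounds plus 3 SD, cut at about 0.9% in these data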
DAX1 StAR inh: blocks DAX1 repression of SF-1 activated StAR promoter | HEK293T StAR-luciferase reporter, SF-1/DAX-1 repression relief | inhibition, % at 6.8 µM | 1.1% of 370,000 active;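 active = inhibition above the mean over all tested compounds plus 3 SD, cut at about 3.6% in these data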;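 also: higher inhibition means more luminescence from relief of DAX-1 repression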
DAX1 conf: NR0B1 (human) inhibition, confirmation | AID 652134 | shares compounds with DAX1 StAR inh | 87% of 2,400 active | HEK293T StAR-promoter luciferase reporter, SF-1/DAX-1 repression | inhibition, % at 6.8 µM;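 active = inhibition above the average of every tested compound plus 3 SD, cut at about 3.8% in these data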;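 also: active compounds raise luminescence by relieving repression of the StAR reporter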
Target sequence (P51843 whole entry, looked up): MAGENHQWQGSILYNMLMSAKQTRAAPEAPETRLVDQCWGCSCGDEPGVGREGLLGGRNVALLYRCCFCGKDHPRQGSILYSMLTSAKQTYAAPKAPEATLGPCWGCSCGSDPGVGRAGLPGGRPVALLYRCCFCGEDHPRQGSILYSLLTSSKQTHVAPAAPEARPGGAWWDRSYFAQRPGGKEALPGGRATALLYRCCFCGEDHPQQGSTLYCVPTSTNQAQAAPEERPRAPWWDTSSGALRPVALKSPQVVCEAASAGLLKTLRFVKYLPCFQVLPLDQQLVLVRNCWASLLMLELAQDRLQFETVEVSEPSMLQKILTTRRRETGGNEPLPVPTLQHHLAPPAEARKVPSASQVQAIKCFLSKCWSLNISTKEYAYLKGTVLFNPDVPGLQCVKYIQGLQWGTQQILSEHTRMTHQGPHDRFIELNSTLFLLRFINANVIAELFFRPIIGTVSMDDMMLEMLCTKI
SF1 mutant ctr: counter-screen for DAX1 inhibitors: nonselective inhibitors with SF-1 AF2 mutant; shares compounds with DAX1 StAR inh; HEK293 StAR-luciferase, luminescence; inhibition, % at 6.8 µM; 78% of 2,400 active;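 active = inhibition above the mean of all tested compounds plus 3 SD, cut at about 3% in these data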
A number is an active result; - = inactive; ? = inconclusive; . = not tested or not shown.

SMILES | esBAF inh | Wnt act | hgDAF-12 ag | hcDAF12 agonist | ssDAF-12 act | DAX1 StAR inh | DAX1 conf | SF1 mutant ctr
Cc1noc(C)c1S(=O)(=O)N(C)C[C@@H]1OCCCC[C@H](C)Oc2ccc(NC(=O)C3CCCCC3)cc2C(=O)N([C@@H](C)CO)C[C@H]1C | - | . | . | . | . | . | . | .
O=C(Nc1nc2c(s1)CCCC2)Oc1ccccc1 | - | . | - | - | - | - | . | .
Cc1ccsc1C(=O)OCC(=O)c1cc(C)n(C)c1C | - | - | - | - | - | 4.8 | 6.0 | -
Cc1ccc(NC(=O)c2cc(C(=O)Nc3ccc(C)cc3)n(C)n2)cc1 | . | - | - | - | - | - | . | .
CCOc1ccc(CCN2C(=S)N([C@@H](CC(C)C)CN3CCCC3CN3C(=S)NC[C@@H]3CC(C)C)C[C@@H]2Cc2ccccc2)cc1 (some centres not stated) | - | - | - | - | - | 4.8 | - | -
O=C(/C=C/c1ccco1)Nc1ccccc1C(=O)O | ? | - | 13 | - | - | 4.6 | 9.3 | 5.7
COc1ccc(N2CSC3=C(C#N)C(c4cc(OC)c(OC)cc4OC)CC(=O)N3C2)c(OC)c1 (configuration not stated) | - | - | - | - | - | - | . | .
Cc1ccnc(NC(=O)c2ccc(OCC3CCCO3)cc2)c1 (configuration not stated) | . | 35 | - | - | - | 6.8 | 4.5 | -
Cc1noc(C)c1S(=O)(=O)Nc1ccc2c(c1)C(=O)N([C@H](C)CO)C[C@H](C)[C@H](CN(C)Cc1ccc(Oc3ccccc3)cc1)O2 | - | . | . | . | . | . | . | .
CC(=O)c1c(C)[nH]c(C(=O)Nc2ccc(C)c(C)c2)c1C | 85 | 55 | - | - | - | 4.6 | 10 | 7.4
O=C(CCS(=O)(=O)c1ccccc1)N1CCN(c2ccccc2)CC1 | - | - | - | - | - | 9.3 | 6.8 | 3.7
CC(C)c1ccc(CNc2nnnn2C)cc1 | - | - | - | - | - | - | . | .
O=C(C[C@H]1CC[C@@H](NC(=O)C2CCC2)[C@@H](CO)O1)NCCCN1CCOCC1 | - | . | . | . | . | . | . | .
CCc1nnc(NC(=O)c2nc(Cl)ccc2Cl)s1 | - | - | - | - | - | - | . | .
O=C(Nc1nc2ccc(F)cc2s1)C1=COCCO1 | - | - | - | - | - | 7.5 | 7.6 | 3.1
Cc1ccn2cc(-c3ccc4c(c3)NC(=O)CO4)nc2c1 | . | - | 10.8 | - | - | 5.3 | 8.6 | 6.0
CCc1ccccc1NC(=O)C1COc2ccccc2O1 (configuration not stated) | - | - | - | - | - | - | . | .
COc1ccc(C(CNC(=O)c2ccc(Cl)c(NC(=O)c3cccs3)c2)N2CCCC2)cc1 (configuration not stated) | . | - | - | - | - | 4.8 | 3.9 | -
COc1ccc(-c2coc3cc(OC4OC(CO)C(O)C(O)C4O)cc(O)c3c2=O)cc1 (configuration not stated) | - | 56 | 11 | - | - | 11 | 11 | 5.7
CC1CCN(CCCNC(=O)CCc2nnc3n(CCc4ccccc4)c(=O)c4ccccc4n23)CC1 | - | - | - | - | - | 5.7 | - | -
CCCC(=O)Nc1ccc2c(c1)C(=O)N(C)[C@@H]1CC[C@@H](CC(=O)NCc3ccccc3F)O[C@H]1CO2 | - | . | . | . | . | . | . | .
O=C(C[C@H]1C=C[C@H](NC(=O)Nc2ccccc2)[C@@H](CO)O1)NCc1cccc(F)c1 | - | . | . | . | . | . | . | .
CC(C)C#Cc1cnc2c(c1)C(=O)N([C@H](C)CO)C[C@@H](C)[C@@H](CN(C)C(=O)Nc1ccccc1F)O2 | - | . | . | . | . | . | . | .
Clc1ccc(-c2[nH]ncc2N=Nc2ccccc2)cc1 | - | - | - | - | - | - | . | .
Cc1ccccc1Cn1nnc(C(=O)Nc2ccc3c(c2)OCCO3)c1N | 68 | 46 | - | - | - | 6.2 | 8.7 | 7.4
SMILES | esBAF inh | Wnt act | hgDAF-12 ag | hcDAF12 agonist | ssDAF-12 act | DAX1 StAR inh | DAX1 conf | SF1 mutant ctr
C[C@@H](NC(=O)C[C@@H]1C[C@@H]2c3cc(NC(=O)Nc4ccccc4F)ccc3O[C@@H]2[C@@H](CO)O1)c1ccccc1 | - | . | . | . | . | . | . | .
COc1ccc(NC(=O)c2noc3c2CCC3)cc1 | 94.9 | - | 13.1 | - | - | 4.9 | 13.3 | 6.0
O=C(C[C@H]1CC[C@@H]2[C@H](COC[C@H](O)CN2C(=O)Cc2ccccc2)O1)NC1CCC1 | - | . | . | . | . | . | . | .
Cc1occc1C(=O)N/N=C/c1ccc[nH]1 | . | - | 11 | - | - | 5.2 | - | -
C[C@@H]1CCCCO[C@H](CN(C)C(=O)C2CCCCC2)[C@@H](C)CN([C@H](C)CO)C(=O)c2cc(NC(=O)CCCCCC(=O)Nc3ccccc3N)ccc2O1 | - | . | . | . | . | . | . | .
O=C(NNC(=O)c1ccccc1O)c1cc2ccccc2o1 | . | - | - | - | 1.1 | 5.6 | 3.8 | 4.0
COc1ccc(C2C3=C(CC(C)(C)CC3=O)Nc3c2c(=O)[nH]c(=O)n3Cc2ccccc2)cc1OC (configuration not stated) | - | . | - | - | - | - | . | .
Cc1coc(C)c1C(=O)Nc1ccc2ccccc2c1 | 57 | - | - | - | 0.9 | 7.4 | 6.0 | 3.8
O=C(Nc1ccc(OCc2ccccc2)cc1)c1ccccc1 | . | - | - | - | - | - | . | .
S=C(NCCc1ccc(Cl)cc1)NC1CCCCC1 | 62.6 | - | - | - | - | 5.0 | - | 3.0
COc1ccccc1-c1cnc2c(c1)C(=O)N([C@@H](C)CO)C[C@H](C)[C@H](CN(C)C(=O)CN(C)C)O2 | - | . | . | . | . | . | . | .
O=C(COc1ccc(Cl)cc1Br)NC(=O)NC1CCCC1 | 72 | 54 | 13 | - | - | 8.0 | 7.9 | 5.3
COc1cccc(OCc2nc3ccccc3[nH]2)c1 | ? | - | - | - | - | 5.5 | 6.3 | 7.0
Cc1cc(C)cc(NC(=O)Nc2ccc3c(c2)CCC3)c1 | - | - | - | - | - | - | . | .
CC(Nc1nc(-c2ccccc2)nc2ccccc12)c1ccccc1 (configuration not stated) | - | - | - | - | - | 4.7 | 7.3 | -
CCCC(=O)Nc1ccc(NC(=O)c2ccccc2)nc1 | - | - | - | - | - | 4.7 | 13 | 6.6
Cc1ccc(S(=O)(=O)N2CCOCC2)cc1NC(=O)c1cc2ccccc2oc1=O | - | - | - | - | - | - | . | .
COC(=O)c1ccc(COc2ccc(C(C)(C)C)cc2)o1 | ? | - | - | - | - | - | . | .
Nc1c(C(=O)N2CCCC2)sc2nc3c(cc12)CCCCCC3 | . | - | - | - | - | - | . | .
CCc1ccc(OCC(=O)O/N=C(\N)c2ccncc2)c(Br)c1 | 95 | 31 | 12 | - | - | 7.6 | 7.0 | 4.8
C[C@@H]1CN([C@H](C)CO)C(=O)Cc2cc(NC(=O)CCC(F)(F)F)ccc2O[C@@H]1CN(C)Cc1ccc(C(=O)Nc2ccccc2N)cc1 | - | . | . | . | . | . | . | .
